# Source: paper PMC5540273 (PLoS ONE, 2017)
# Tests used:
# Details in all cases: concentration: 1 μM, replicates: in singlicate; n = 1
# TLK1 = tested on: TLK1
# TLK2 = tested on: TLK2
# TNIK = tested on: TNIK
# TNK1 = tested on: TNK1
# TNK2 = tested on: TNK2
# TNNI3K = tested on: TNNI3K
# TRKA = tested on: T1, TRKA
# T1 construct: gene NTRK1
# TRKB = tested on: TRKB
# TRKC = tested on: T2, TRKC
# T2 construct: gene NTRK3
# TRPM6 = tested on: TRPM6
# 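Further: KINOMEscan kinase panel screen.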
Structure (SMILES),%Inh (TLK1),%Inh (TLK2),%Inh (TNIK),%Inh (TNK1),%Inh (TNK2),%Inh (TNNI3K),%Inh (TRKA),%Inh (TRKB),%Inh (TRKC),%Inh (TRPM6)
CN1c2ccc(-c3ccc(C(N)=O)cc3)cc2-c2[nH]ncc2S1(=O)=O,36%,0%,45%,24%,0%,0%,0%,0%,0%,13%
COc1ccc(Nc2nccc(-c3ccc(NC(=O)c4cc5cc(F)ccc5[nH]4)cc3)n2)cc1 [GSK1229496],23%,0%,0%,47%,0%,0%,9%,13%,0%,0%
COc1ccc(Nc2nccc(N3CCC(NC(=O)C(C)c4ccc(Cl)cc4)CC3)n2)cc1 (centres unmarked) [GSK1379812],7%,0%,0%,0%,8%,2%,49%,0%,0%,0%
O=C(Nc1n[nH]c2nc(-c3cccs3)c(Br)cc12)C1CCCC1 [SB-743341],0%,0%,0%,0%,0%,0%,16%,22%,9%,0%
FC(F)(F)c1ccccc1-c1cc(-c2c[nH]nc2-c2ccccn2)ccn1 [GW679396],0%,0%,18%,1%,0%,0%,39%,0%,0%,3%
CC[C@@H]1CO[C@H](C(=O)Nc2ccccc2)CN1c1cc(-c2ccc3c(N)n[nH]c3c2)nc(NC)n1 [GSK2376236],21%,0%,0%,4%,0%,17%,9%,0%,0%,35%
Cl.Cl.Cl.N#Cc1ccc(CCNc2nccc(-c3cccc(CN4CCNCC4)c3)n2)cc1 [GSK2137462],9%,3%,3%,4%,5%,18%,56%,0%,0%,0%
Cc1ccc(NC(=O)Nc2ccccc2)cc1-c1ccc(C(=O)Nc2ccncc2)cc1 [GSK1398471],19%,4%,0%,18%,13%,49%,23%,0%,0%,27%
NS(=O)(=O)c1cccc(N/C=C2\C(=O)Nc3ccc(S(=O)(=O)Cc4c(Cl)cccc4Cl)cc32)c1 [GSK398099],75%,0%,91.8%,0%,26%,4%,49%,0%,29%,37%
CNCc1ccc2nc(NC(=O)c3ccc(C(C)(C)C)cc3)cn2c1,0%,0%,8%,0%,1%,6%,39%,58%,28%,1%
Cc1cnc(N)c(/C=C/c2cncc(C(=O)NCCc3ccc(Cl)cc3Cl)c2)c1.Cl [GSK190937],0%,0%,9%,0%,11%,0%,35%,0%,0%,0%
Cc1c(Cn2c(C)c(C)n3c(=O)cc(N4CCOCC4)nc23)cccc1C(F)(F)F [GSK2328680],0%,0%,0%,0%,13%,0%,12%,0%,21%,0%
O=C1NC(=O)C(c2ccc(Cl)cc2)=C1Nc1cccc(Cl)c1 [SB-317651],12%,0%,0%,0%,0%,0%,23%,21%,0%,0%
Nc1nccc(-c2c(-c3ccc(F)cc3)ncn2C2CCN(Cc3ccccc3)CC2)n1 [SB-219980],0%,0%,96.5%,35%,10%,0%,0%,0%,0%,0%
CNc1nc(-c2ccc3c(N)n[nH]c3c2)cc(N2C[C@@H](C(=O)NC3CCCCC3)OC[C@H]2C)n1 [GSK2375584],17%,5%,8%,13%,17%,2%,11%,0%,0%,0%
COC(=O)c1cccc(NC(=O)NC2CCN(c3ccnc(Nc4ccc(OC)cc4)n3)C2)c1 (centres unmarked) [GSK1379746],0%,0%,0%,0%,12%,0%,34%,71%,86%,11%
CNC(=O)c1ccc(C)c(-n2c(C)cc(OCc3ccc(F)cc3F)c(Br)c2=O)c1,0%,0%,0%,0%,0%,0%,0%,0%,0%,0%
